# Assay results from the supplement of paper PMC11006884.
# The full data set covers some 6,500 targets. This sample favours those with a hit. About 2% of all pairs of compound and target were hits.
# Compound: COC(=O)C#Cc1ccccc1 [methyl 3-phenylpropiolate]
# Assay: log2 ratio of iodoacetamide-alkyne labeling of the cysteine site, DMSO over compound (competition); higher = stronger covalent engagement of the cysteine by the compound, active = 1 or more
# Conditions: 500 µM; treatment time 1 h; system: HEK293T cell lysate
# How it was run: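 Three replicates, each with duplicate channels, were prepared from HEK293T lysate (2 mg/mL) treated with vehicle or electrophile at 500 µM for 1 h at ambient temperature. Iodoacetamide alkyne was then applied for 1 h, and samples were clicked to sCIP-TMT reagents, pooled, trypsin-digested overnight at 37 °C, enriched on streptavidin, acid-eluted and analysed on Orbitrap Eclipse LC-MS/MS with FAIMS, with FragPipe quantification. The log2 competition ratio per cysteine is the mean control-channel divided by the mean compound-channel reporter intensity. Cysteines quantified in only one replicate were left out.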
# UniProt Q9NXC5, sequence (Q9NXC5 whole entry): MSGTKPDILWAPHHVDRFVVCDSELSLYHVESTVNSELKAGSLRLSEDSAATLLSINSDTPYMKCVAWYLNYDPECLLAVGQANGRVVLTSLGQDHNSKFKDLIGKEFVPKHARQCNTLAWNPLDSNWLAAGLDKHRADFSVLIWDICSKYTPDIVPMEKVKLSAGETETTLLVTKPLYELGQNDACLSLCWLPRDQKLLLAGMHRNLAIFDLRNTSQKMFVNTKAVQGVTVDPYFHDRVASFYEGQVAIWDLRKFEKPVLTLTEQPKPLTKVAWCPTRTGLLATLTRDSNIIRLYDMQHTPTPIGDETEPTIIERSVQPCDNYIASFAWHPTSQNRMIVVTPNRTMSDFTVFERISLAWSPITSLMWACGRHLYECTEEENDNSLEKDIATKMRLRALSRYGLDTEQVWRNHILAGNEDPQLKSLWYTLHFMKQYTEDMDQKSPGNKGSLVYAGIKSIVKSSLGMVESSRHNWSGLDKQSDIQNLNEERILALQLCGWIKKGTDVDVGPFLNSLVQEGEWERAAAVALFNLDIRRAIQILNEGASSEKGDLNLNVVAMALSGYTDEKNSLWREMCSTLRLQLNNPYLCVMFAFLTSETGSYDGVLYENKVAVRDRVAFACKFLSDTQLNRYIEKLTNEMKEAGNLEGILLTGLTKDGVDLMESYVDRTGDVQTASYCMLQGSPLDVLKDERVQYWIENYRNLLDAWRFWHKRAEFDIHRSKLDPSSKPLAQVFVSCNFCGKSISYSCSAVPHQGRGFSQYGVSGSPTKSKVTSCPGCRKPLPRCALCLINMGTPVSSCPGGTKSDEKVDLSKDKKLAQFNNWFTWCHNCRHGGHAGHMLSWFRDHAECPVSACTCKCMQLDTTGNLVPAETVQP
# UniProt Q9NVI1, sequence (Q9NVI1 whole entry, looked up): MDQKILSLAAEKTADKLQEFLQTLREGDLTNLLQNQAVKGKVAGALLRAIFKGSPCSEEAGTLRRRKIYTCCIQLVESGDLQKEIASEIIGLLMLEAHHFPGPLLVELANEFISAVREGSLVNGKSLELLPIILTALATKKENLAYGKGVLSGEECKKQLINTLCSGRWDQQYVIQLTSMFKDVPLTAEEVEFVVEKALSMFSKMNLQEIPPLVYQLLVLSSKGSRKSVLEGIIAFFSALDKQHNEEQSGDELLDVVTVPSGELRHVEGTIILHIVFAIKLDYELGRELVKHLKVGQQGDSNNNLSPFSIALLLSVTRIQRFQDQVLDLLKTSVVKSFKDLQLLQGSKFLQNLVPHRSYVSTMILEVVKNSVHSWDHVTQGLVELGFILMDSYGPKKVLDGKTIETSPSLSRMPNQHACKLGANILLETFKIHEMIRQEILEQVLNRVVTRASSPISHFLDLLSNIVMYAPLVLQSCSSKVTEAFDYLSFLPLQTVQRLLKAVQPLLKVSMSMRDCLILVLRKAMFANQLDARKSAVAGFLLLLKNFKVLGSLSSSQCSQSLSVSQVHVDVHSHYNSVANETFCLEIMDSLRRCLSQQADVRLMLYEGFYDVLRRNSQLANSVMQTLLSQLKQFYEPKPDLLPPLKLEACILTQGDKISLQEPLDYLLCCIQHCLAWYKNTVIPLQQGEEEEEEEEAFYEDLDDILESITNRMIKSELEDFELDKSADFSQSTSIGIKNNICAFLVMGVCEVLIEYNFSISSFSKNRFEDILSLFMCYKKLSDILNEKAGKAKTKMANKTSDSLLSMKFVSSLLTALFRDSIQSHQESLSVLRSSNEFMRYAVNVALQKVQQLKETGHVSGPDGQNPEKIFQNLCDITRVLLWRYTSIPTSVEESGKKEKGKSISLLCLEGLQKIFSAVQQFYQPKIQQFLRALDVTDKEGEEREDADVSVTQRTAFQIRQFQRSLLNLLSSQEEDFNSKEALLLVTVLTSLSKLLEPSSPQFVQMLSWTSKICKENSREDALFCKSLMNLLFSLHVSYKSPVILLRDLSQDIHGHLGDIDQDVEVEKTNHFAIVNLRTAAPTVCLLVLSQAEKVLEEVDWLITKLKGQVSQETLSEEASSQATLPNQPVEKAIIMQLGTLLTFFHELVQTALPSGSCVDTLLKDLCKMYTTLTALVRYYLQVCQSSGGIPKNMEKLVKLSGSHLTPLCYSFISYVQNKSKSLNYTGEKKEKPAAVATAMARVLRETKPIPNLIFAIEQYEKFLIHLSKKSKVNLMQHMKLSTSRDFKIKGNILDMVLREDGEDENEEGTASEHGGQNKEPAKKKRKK
# UniProt Q9HAU5, sequence (Q9HAU5 whole entry, looked up): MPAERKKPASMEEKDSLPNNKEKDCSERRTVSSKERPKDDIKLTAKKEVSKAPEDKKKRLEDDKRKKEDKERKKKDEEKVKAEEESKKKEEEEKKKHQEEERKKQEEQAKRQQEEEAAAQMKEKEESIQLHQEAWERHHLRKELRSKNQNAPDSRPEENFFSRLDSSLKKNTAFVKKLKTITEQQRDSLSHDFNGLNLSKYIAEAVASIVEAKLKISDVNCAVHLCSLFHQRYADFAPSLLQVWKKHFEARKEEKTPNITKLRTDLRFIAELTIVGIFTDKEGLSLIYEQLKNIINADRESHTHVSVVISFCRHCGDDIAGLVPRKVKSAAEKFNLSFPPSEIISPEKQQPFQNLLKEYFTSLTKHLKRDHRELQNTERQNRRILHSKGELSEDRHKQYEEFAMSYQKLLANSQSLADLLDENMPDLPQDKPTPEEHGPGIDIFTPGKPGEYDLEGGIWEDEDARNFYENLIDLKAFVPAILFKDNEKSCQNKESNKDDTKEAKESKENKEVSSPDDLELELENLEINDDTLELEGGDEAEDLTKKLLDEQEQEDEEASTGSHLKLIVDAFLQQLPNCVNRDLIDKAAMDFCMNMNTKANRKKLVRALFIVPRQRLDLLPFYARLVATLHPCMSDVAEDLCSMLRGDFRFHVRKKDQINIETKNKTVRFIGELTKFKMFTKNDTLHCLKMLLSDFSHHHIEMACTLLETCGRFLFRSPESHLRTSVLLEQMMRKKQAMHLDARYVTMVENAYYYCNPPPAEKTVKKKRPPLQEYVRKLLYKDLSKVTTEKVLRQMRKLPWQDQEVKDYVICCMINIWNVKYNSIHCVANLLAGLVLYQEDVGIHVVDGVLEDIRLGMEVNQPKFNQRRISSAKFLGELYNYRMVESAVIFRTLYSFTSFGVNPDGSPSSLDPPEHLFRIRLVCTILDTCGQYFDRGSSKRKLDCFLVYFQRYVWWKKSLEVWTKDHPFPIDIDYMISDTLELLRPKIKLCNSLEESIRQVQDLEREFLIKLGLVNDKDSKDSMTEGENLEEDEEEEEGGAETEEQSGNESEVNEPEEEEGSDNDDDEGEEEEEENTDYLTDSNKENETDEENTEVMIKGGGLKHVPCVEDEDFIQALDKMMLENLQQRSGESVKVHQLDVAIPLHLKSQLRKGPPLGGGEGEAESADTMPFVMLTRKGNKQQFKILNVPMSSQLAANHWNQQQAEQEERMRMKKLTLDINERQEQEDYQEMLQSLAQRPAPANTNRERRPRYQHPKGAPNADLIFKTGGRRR
# UniProt Q9C0C9, sequence (Q9C0C9 whole entry, looked up): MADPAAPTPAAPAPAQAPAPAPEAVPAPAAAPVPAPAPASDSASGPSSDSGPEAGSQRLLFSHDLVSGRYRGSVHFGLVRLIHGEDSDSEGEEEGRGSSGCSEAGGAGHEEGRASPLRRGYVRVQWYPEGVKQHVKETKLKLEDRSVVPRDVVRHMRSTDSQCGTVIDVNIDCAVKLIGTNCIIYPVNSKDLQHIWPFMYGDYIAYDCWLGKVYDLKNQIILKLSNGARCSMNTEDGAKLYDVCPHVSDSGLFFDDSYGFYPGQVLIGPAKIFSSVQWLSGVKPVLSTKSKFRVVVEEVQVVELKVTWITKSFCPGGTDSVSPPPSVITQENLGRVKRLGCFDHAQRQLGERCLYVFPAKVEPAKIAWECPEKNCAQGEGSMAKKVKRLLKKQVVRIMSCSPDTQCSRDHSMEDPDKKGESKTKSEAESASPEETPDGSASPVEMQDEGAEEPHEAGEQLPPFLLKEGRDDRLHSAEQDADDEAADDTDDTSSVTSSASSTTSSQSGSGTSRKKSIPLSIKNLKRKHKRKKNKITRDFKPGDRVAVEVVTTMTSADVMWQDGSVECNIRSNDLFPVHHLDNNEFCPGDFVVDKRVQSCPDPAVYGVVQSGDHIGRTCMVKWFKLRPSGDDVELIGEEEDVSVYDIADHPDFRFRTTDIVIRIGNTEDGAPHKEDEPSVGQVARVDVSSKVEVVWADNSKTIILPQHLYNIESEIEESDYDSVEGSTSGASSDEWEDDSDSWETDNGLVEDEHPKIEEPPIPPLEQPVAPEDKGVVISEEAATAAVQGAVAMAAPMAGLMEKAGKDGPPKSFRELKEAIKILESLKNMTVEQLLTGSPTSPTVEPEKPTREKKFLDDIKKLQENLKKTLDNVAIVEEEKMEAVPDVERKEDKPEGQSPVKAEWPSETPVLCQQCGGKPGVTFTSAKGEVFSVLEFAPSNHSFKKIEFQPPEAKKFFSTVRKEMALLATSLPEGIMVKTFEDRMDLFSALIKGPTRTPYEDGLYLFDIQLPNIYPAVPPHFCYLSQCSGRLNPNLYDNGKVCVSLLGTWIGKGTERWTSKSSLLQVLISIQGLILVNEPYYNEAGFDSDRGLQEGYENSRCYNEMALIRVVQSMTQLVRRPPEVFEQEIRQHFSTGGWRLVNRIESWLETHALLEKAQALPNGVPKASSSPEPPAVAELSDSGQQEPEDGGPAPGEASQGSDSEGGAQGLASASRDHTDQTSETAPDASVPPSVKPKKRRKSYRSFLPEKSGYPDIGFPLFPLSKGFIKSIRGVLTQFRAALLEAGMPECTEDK
# UniProt Q9NRX1, sequence (Q9NRX1 whole entry): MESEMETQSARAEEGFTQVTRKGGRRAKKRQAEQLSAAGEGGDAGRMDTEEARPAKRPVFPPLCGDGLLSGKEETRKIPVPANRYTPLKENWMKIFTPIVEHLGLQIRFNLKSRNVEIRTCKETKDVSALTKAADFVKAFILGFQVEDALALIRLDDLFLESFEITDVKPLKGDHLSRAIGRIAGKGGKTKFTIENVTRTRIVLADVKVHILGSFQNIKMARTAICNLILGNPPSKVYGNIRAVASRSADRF
row,Target,log2 ratio of iodoacetamide-alkyne labeling
1,UniProt Q9BWW4_C80,0.318 (inactive)
2,RABGAP1 C1026 (UniProt Q9Y3P9),-0.252 (inactive)
3,MDN1 C172 (UniProt Q9NU22),0.0689 (inactive)
4,MACF1 C5049 (UniProt Q9UPN3),0.311 (inactive)
5,FAM83D C15 (UniProt Q9H4H8),1.11 (active)
6,GPHN C26 (UniProt Q9NQX3),-0.0135 (inactive)
7,MAP3K4 C163 (UniProt Q9Y6R4),0.0336 (inactive)
8,CTSZ C92 (UniProt Q9UBR2),-0.349 (inactive)
9,MTPAP C242 (UniProt Q9NVV4),0.146 (inactive)
10,LIMD1 C305 (UniProt Q9UGP4),1.43 (active)
11,LARS C573 (UniProt Q9P2J5),0.342 (inactive)
12,FANCI C56 (UniProt Q9NVI1),0.281 (inactive)
13,FAM120C C14 (UniProt Q9NX05),0.327 (inactive)
14,AGTPBP1 C567 (UniProt Q9UPW5),1.18 (active)
15,FAM120A C279 (UniProt Q9NZB2),-0.00137 (inactive)
16,TANC1 C131 (UniProt Q9C0D5),0.487 (inactive)
17,MLXIP C738 (UniProt Q9HAP2),-0.0833 (inactive)
18,FTO C326 (UniProt Q9C0B1),0.0865 (inactive)
19,MIOS C321 (UniProt Q9NXC5),0.126 (inactive)
20,SRP68 C247 (UniProt Q9UHB9),0.197 (inactive)

row,Target,log2 ratio of iodoacetamide-alkyne labeling
1,UBE2O C406 (UniProt Q9C0C9),1.46 (active)
2,CD2AP C540 (UniProt Q9Y5K6),0.456 (inactive)
3,UniProt Q9Y3U8_C48,0.297 (inactive)
4,PNO1 C64 (UniProt Q9NRX1),0.367 (inactive)
5,UniProt Q9UBD5_C158,1.13 (active)
6,XPO4 C1149 (UniProt Q9C0E2),0.048 (inactive)
7,EPS15L1 C470 (UniProt Q9UBC2),0.13 (inactive)
8,MBD1 C57 (UniProt Q9UIS9),0.0108 (inactive)
9,UBQLN4 C29 (UniProt Q9NRR5),1.12 (active)
10,RUVBL2 C227 (UniProt Q9Y230),0.198 (inactive)
11,SPATA5L1 C309 (UniProt Q9BVQ7),1.11 (active)
12,CACYBP C173 (UniProt Q9HB71),0.182 (inactive)
13,HECTD1 C1995 (UniProt Q9ULT8),0.345 (inactive)
14,UPF2 C1107 (UniProt Q9HAU5),0.18 (inactive)
15,KCTD3 C606 (UniProt Q9Y597),1.08 (active)
16,UFC1 C116 (UniProt Q9Y3C8),0.115 (inactive)
17,PPA2 C161 (UniProt Q9H2U2),-0.42 (inactive)
18,MED17 C110 (UniProt Q9NVC6),0.34 (inactive)
19,TACC3 C206 (UniProt Q9Y6A5),-0.132 (inactive)
20,MYO6 C1236 (UniProt Q9UM54),0.0604 (inactive)
